Luc counter: blocks Kinase-Glo luciferase, a counter-screen artifact | AID 1379 | Q27757 | Kinase-Glo luciferase, ATP luminescence, 8 min | actives 0.28% (n = 200,000) | Potency, µM (titrated, usually from 38.3 µM), without a hit: at the highest dose activity change, negative = inhibition, most hits filed as inhibitors; further: nearly all actives have a fitted effect of over 60% in size
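Light output from Kinase-Glo luciferase with luciferin and 10 uM ATP in 50 mM imidazole pH 7.2, KCl, MgCl2, Tween 20, BSA; compound pin-delivered, 8-min ambient incubation, then luminescence read.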
Lamin A splicing: changes lamin A minigene splicing in HeLa cells; AID 1487; actives 0.01% (n = 200,000); Potency, µM (highest dose often 46.1 µM), for the others: top-dose ratio change, negative = inhibition, actives largely listed as inhibitors; HeLa LMNA splicing GFP/RFP minigene ratio, 48 h; active means well fitted inhibition curve with a large enough effect in the signal ratio, with a control signal flat, not every such curve was filed as active; inconclusive means small, poorly fitted or top-dose-only effect, or effect the other way, or a change in a side signal; the % refers to the signal ratio
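Read-out is the ratio of GFP to DsRed2 object intensity, acquired by 488 nm laser-scanning cytometry on HeLa lamin A-EGFP minigene reporter cells. Compound incubation 48 hrs at 37 °C in Opti-MEM with 2% FBS; DMSO 0.5% final.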
HPGD inh: blocks human HPGD enzyme activity | Potency, µM, for the others: top-dose activity change, negative = inhibition, usual class: inhibitors | AID 894 | actives 4.3% (n = 150,000) | purified HPGD, NADH fluorescence kinetic, PGE2 substrate | P15428; active means well fitted inhibition curve with a large enough effect, not every such curve was filed as active; inconclusive means small, poorly fitted or top-dose-only effect, or another doubt; inactive means no such curve, though single readings can be large or run the other way
Target sequence (P15428 whole entry, looked up): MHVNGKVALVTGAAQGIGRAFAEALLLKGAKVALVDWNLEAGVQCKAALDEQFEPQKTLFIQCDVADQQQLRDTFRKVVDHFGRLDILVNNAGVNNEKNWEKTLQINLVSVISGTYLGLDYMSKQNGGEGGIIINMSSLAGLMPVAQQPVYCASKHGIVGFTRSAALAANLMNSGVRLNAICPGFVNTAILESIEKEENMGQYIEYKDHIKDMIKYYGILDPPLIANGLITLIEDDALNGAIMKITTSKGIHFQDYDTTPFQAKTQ
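20 nM HPGD preincubated 15 min at room temperature with compound in 50 mM Tris-HCl pH 8, 0.01% Tween 20. Started with 1 mM NAD+ and 30 uM prostaglandin E2; NADH fluorescence (360/450 nm) read 5 times over 30-s intervals, last minus first.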
ALDH1A1 block: inhibitors of human aldehyde dehydrogenase 1A1; Purified ALDH1A1, NADH fluorescence, propionaldehyde substrate; actives 7.3% (n = 220,000); P00352; Potency, µM (highest dose often 75.3 µM), inactives show at the highest dose activity, negative = inhibition, actives largely listed as inhibitors; active means well fitted inhibition curve with a large enough effect, not every such curve was filed as active; inconclusive means small, poorly fitted or top-dose-only effect, or another doubt; inactive means no such curve, though single readings can be large or run the other way;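 further: plate controls were no enzyme wells and a reference inhibitor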
Target sequence (P00352 whole entry, looked up): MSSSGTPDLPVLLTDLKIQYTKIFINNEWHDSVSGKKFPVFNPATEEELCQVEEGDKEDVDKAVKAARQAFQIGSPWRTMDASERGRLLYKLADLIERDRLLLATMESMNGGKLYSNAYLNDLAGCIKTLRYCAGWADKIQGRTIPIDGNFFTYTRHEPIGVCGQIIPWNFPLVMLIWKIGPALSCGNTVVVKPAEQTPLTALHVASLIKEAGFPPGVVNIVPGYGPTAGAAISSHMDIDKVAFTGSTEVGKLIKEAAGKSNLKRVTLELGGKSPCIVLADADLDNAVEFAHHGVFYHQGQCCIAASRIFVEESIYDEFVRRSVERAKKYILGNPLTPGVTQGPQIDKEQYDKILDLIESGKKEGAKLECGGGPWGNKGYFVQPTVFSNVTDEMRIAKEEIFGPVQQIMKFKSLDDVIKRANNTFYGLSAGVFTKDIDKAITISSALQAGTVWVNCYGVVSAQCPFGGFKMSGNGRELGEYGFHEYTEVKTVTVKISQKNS
IMPase Li cell: membrane-permeable IMPase blocker, potentiated with lithium; CHO-M1 cells, IP1 TR-FRET (IP-One), carbachol + lithium; Potency, µM (series often up to 59.4 µM), inactives show top-dose activity, negative = IMPase inhibition, most hits filed as inhibitors; actives 0.35% (n = 210,000); AID 1457;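 further: IP1 builds up when IMPase is blocked and the TR-FRET signal falls; plate controls were basal vehicle for no effect and high inhibitor control for full effect; nearly all actives have a fitted effect of over 50% in size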
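Concentration–response in CHO-M1 cells, lithium-potentiated; 30 min at 37C. IP1 detected by competitive TR-FRET after 10 min lysis at RT. Hill-fitted AC50.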
An asterisk follows results filed as active; ? = inconclusive; . = no result shown; [ ] = another dose, or the depositor's remark. Compounds with a hit are over-represented: about 9% of the library has one in this group of screens. Unless noted, the call rests on the fitted dose curve; in most records, active means well fitted curve in the direction sought with a large enough effect; inconclusive means small, poorly fitted or top-dose-only effect, or another doubt; inactive means no such curve, though single readings can be large; an effect the other way counts as inactive or inconclusive. Unless noted, on the % scale 0 is the no-effect control and ±100 the full control effect; potency means the concentration at half of the fitted maximal effect.

SMILES	Luc counter	Lamin A splicing	HPGD inh	ALDH1A1 block	IMPase Li cell
O=C(COc1ccc(S(=O)(=O)NC2CCCCC2)cc1Cl)NCc1ccc2c(c1)OCO2	17.1%	?	-20.7%	-4.5%	23.9%[38.3 µM]
COc1cc(N(C)C)c([N+](=O)[O-])cc1C(=O)N1CCN(Cc2ccccc2)CC1	-1.6%	-3.5%[9.22 µM]	.	10µM*	0.9%
O=C(O)COc1ccc2c3c(c(=O)oc2c1)CCC3	.	4.0%	.	?	.
COc1ccccc1NC(=O)Cn1cnc2c(cnn2-c2ccccc2)c1=O	-2.4%	?	-12.5%	-5.3%	5.6%[38.3 µM]
COc1cccc(CNc2cccc3cccnc23)c1O	-3.1%	7.8%	31.6µM*	?	74.3%[38.3 µM]
CCn1c2ccccc2c2nnc(SCC(=O)N3CC(C)OC(C)C3)nc21 (stereo not drawn)	-3.3%	-12.6%	14.1µM*	20µM*	51.8%[38.3 µM]
N#C/C(=N\Nc1ccc(S(=O)(=O)N2CCCCCC2)cc1)C(N)=S	-2.3%	.	.	8.91µM*	6.3%
CCOC(=O)c1ccc(Nc2ncnc3nc[nH]c23)cc1	-6.6%	-0.2%	?	-13.6%	3.9%[38.3 µM]
O=C(NCCCN1CCOCC1)c1ccc(Cc2nc3ccccc3[nH]2)cc1	-2.0%	.	-5.7%	8.8%	.
CCOC(=O)NC(=O)CSc1nnnn1-c1ccccc1	0.8%	7.7%	-2.5%	?	12.7%[38.3 µM]
COc1ccc(CCNc2oc(Cc3cccc4ccccc34)nc2C#N)cc1OC	0.1%	?	-27.6%	7.08µM*	16.4%[38.3 µM]
Cc1nc(-n2nc(C)c(Cc3ccc4c(c3)OCO4)c2C)sc1C(=O)Nc1cccc(Cl)c1	.	0.2%[46 µM]	.	.	.
O=C1c2ccccc2C(Nc2ccc(S(=O)(=O)N3CCCCC3)cc2)N1c1ccccn1 (stereo not drawn)	-0.9%	6.7%	-8.0%	5.01µM*	7.0%
O=C(O)C(Cc1ccccc1)N1C(=O)/C(=C/c2ccccc2)SC1=S (stereo not drawn)	2.3%	-9.8%	-23.3%	-5.7%	1.2%
Cc1cc[n+](-c2[nH]c(=O)sc2/C=N/N=C(\[O-])CCn2c3ccccc3c3ccccc32)cc1	.	.	.	-8.6%	.
COc1cccc(CCc2nnc(CCC(=O)NCCc3cccc(C)n3)o2)c1	-1.6%	3.7%[46 µM]	.	?	-2.4%
CCCC(=O)NC1=C(C#N)C2(CCCC2)Cc2ccccc21	0.3%	14.5%	-11.2%	-5.2%	23.7%[38.3 µM]
O=C1C(=C2SCCCS2)CC/C1=C\c1ccc(F)cc1	11.2µM*	14.1%	-6.9%	4.8%	-0.2%[38.3 µM]
Cc1cccc(OCCCN2C(=O)C(=O)c3cc(C)ccc32)c1	-2.4%	?	.	0.1µM*	0.6%
O=C1CCC/C(=N/Nc2ccc(Cl)cc2)C1	-4.8%	?	.	1.58µM*	42.0%
O=C(Nc1ccon1)c1cc2c(s1)CCCC2	-27.8%	-20.5%	28.2µM*	-10.6%	11.0%
COc1cccc([C@@H]2Oc3ccc(OC)cc3C(=O)[C@H]2OC(=O)NC2CCCC2)c1	-0.5%	.	-6.2%	?	6.3%
NS(=O)(=O)c1ccc(NC(=S)Nc2ccc(C(=O)N3CCCCC3)cc2)cc1	.	.	.	17.8µM*	6.8%
O=C1C=C(NNC(=O)c2ccncc2)CC(c2ccccc2)C1 (stereo not drawn)	0.8%	2.7%[46 µM]	.	8.91µM*	13.4%
Cc1ccc2c(c1)C(=O)C(=O)N2CCCOc1ccccc1	0.4%	-13.5%[46 µM]	.	0.112µM*	10.9%
SMILES	Luc counter	Lamin A splicing	HPGD inh	ALDH1A1 block	IMPase Li cell
Cc1c(C(=O)N2CCN(c3ccc(F)cc3)CC2)sc2nc3n(c(=O)c12)CCC3	.	22.6%[46 µM]	.	.	.
CCC1(C)Cc2nc3[nH]c(=S)n(-c4ccc(C)cc4)c(=O)c3cc2CO1 (stereo not drawn)	3.4%	0.0%	-15.7%	?	8.91µM*
O=C1c2oc3ccc(Cl)cc3c(=O)c2C(c2cccnc2)N1Cc1ccco1 (stereo not drawn)	-2.4%	-3.0%	-1.9%	?	-6.6%[38.3 µM]
S=C(Nc1ccccc1)Nn1cnnc1	1.8%	-5.6%	14.1µM*	6.31µM*	-2.6%
Cc1ccc(C(C(=O)NC2CCCCC2)N(Cc2cccnc2)C(=O)C2COc3ccccc3O2)o1 (stereo not drawn)	-7.9%	-0.5%	-7.9%	12.6µM*	20.3%[38.3 µM]
CCOc1ccc(/C=C(\C#N)C(=O)NCC2CCCO2)cc1OCC (stereo not drawn)	0.8%	-28.3%	-23.6%	28.2µM*	-4.0%
O=C(c1ccc(-c2ccc([N+](=O)[O-])cc2)o1)N1CCCCC1	-4.7%	?	7.08µM*	11.2µM*	23.9%
C/C(=N\NC(=O)c1cc(C(C)C)[nH]n1)c1ccco1	8.91µM*	?	22.4µM*	3.3%	4.0%
CCCS(=O)(=O)N1CCN(c2cc3c(cc2[N+](=O)[O-])n(C)c(=O)n3C)CC1	.	.	.	13.3%	2.9%
Cc1ccc(Cn2cc(/C=N/Nc3ccc([N+](=O)[O-])cn3)c3ccccc32)cc1	-1.2%	-3.5%	-15.6%	10µM*	7.4%
COc1cccc(OCCCCCCN2CCOCC2)c1	6.9%	4.2%	-8.5%	3.98µM*	12.7%[38.3 µM]
COc1cccc(-n2c(SCC(=O)NC3CCCC3)nnc2-c2ccco2)c1	-1.2%	-9.0%	?	?	1.7%
CC(=O)Nc1ccc(S(=O)(=O)N2CCN(S(=O)(=O)N3CCCCC3)CC2)cc1	.	.	.	9.5%	-5.2%
Cc1onc(-c2ccccc2Cl)c1C(=O)Nc1nnc(-c2ccc(Br)cc2)s1	0.6%	?	?	?	8.91µM*
CC(C)(C)NC(=O)CN(C(=O)C(=O)Nc1ccc2c(c1)OCCO2)C(C)(C)C	0.3%	-3.7%[46 µM]	.	5.4%	5.4%
c1ccc(-c2nnc(CN3CCC4(CC3)OCCO4)o2)cc1	-0.3%	5.3%	-7.2%	-8.2%	0.8%[38.3 µM]
C/C=C/c1c(F)c(F)c(Oc2ccc(C(=O)O)cc2)c(F)c1F	-5.0%	12.5%	?	13.6%	28.7%[38.3 µM]
Cc1cc(C)cc(N=Cc2ccc([N+](=O)[O-])s2)c1	-1.6%	?	-9.5%	?	9.2%
COc1ccc(C(=O)NCC(c2cccnc2)N2CCc3ccccc32)cc1 (stereo not drawn)	.	-9.3%[46 µM]	.	.	.
Cc1cccc(CNC(=O)c2cnc3c(-c4cccc(C)c4)c(C)nn3c2C)c1	.	-5.9%[46 µM]	.	.	.
Cc1ccc2[nH]c(=O)c(-c3nc4cc(C)ccn4c3NCc3ccco3)cc2c1	-3.1%	?	-16.2%	4.7%	-0.9%[38.3 µM]
Cc1ccc(C)c(NC(=O)CSc2nnc([C@@H]3CCCN3C(=O)OC(C)(C)C)o2)c1	.	3.1%	.	4.5%	.
NC(=O)c1sc2nc3c(c(-c4ccco4)c2c1N)CCC3	0.7%	3.4%	-22.7%	-11.6%	-5.4%[38.3 µM]
COc1ccc(NC(=S)Nc2ccc(OCc3ccccc3)cc2)c(OC)c1	2.6%	?	-23.7%	10µM*	25.0%
CC(C)(C)NC(=O)C(c1ccccn1)N(C(=O)C1CSC(=O)C1)c1cccc(F)c1 (stereo not drawn)	14.9%	-0.5%[46 µM]	.	2.3%	1.7%
COCCNC(=O)c1ccc(C(=O)C(=O)c2ccccc2)cc1	-0.6%	0.5%	14.1µM*	-12.5%	-1.4%

Compound activity: PubChem, National Center for Advancing Translational Sciences (NCATS)
